For 36 sequences, binding signal results are on record in PMC5700166.

The target in experiment [1] is T1, GST-Nv-NF-kB (Ser allele) (Nematostella vectensis, UniProt A7UNT2 2-411).
T1 sequence: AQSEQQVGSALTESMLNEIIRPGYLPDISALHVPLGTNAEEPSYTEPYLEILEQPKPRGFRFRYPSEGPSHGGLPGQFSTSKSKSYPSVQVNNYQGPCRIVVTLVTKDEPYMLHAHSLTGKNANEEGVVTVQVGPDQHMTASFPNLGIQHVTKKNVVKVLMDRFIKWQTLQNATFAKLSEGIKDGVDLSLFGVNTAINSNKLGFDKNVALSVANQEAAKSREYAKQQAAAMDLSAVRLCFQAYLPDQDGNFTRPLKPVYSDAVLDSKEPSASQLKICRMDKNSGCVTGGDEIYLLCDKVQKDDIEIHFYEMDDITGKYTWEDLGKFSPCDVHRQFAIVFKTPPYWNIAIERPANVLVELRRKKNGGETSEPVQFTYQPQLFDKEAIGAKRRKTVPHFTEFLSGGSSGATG
The experiment can be described thus: protein-binding microarray (PBM); PBM: ~300 nM protein, 6 mM HEPES pH 7.8, 80 mM KCl, 0.5 mM EDTA, 0.5 mM EGTA, 6% glycerol, 35 ng/ul poly-dIdC, 1% milk, 1 h, room temperature; Ap Aiptasia and Nv Nematostella (sea anemones) / Co Capsaspora / Aq Amphimedon (sponge) / Dm Drosophila / Hu human; RHD is the Rel homology domain; high values mean tight binding. Conditions: dsDNA, one strand shown.

In experiment [2] the target is GST-Hu-p50 (Homo sapiens, UniProt P19838 7-356). The description is as above. As to conditions: dsDNA, one strand shown.
GST-Hu-p50, sequence (P19838 7-356): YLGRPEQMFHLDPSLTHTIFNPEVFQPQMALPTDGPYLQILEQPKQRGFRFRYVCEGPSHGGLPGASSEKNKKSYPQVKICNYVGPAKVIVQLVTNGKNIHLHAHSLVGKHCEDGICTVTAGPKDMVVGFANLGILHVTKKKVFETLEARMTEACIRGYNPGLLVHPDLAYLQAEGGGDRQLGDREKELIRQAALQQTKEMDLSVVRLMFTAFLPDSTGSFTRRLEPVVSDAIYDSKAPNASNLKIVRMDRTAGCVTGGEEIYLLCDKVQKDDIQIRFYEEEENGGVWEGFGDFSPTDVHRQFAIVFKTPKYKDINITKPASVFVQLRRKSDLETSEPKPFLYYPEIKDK

In the case of “CCGATTAACATCAGGGAAATTCATGATGTTAATCGGGTCTTGATTCGCTTGACGCTGCTG”, the binding signal in experiment [1] came out at 5.89 z-score; in experiment [2], 4.4 z-score.

On to “CCGATTAACATCATTAGGGTATTTGATGTTAATCGGGTCTTGATTCGCTTGACGCTGCTG”, for which the binding signal in experiment [1] was found to be 4.26 z-score; in experiment [2], 4.5 z-score.

Regarding “CCGATTAACATCAGGGGGTTAGATGATGTTAATCGGGTCTTGATTCGCTTGACGCTGCTG”, the results for the binding signal in experiment [1] and in experiment [2] were 3.46 z-score and 3.95 z-score, respectively.

In the case of “CCGATTAACATCAAATTCCCAGCTGATGTTAATCGGGTCTTGATTCGCTTGACGCTGCTG”, the binding signal in experiment [1] worked out at 3.85 z-score; in experiment [2] it was 2.81 z-score.

“CCGATTAACATCAAAACAGCCCCTGATGTTAATCGGGTCTTGATTCGCTTGACGCTGCTG”: the binding signal in experiment [1] was 3.68 z-score; in experiment [2] it was 4.54 z-score.

“CCGATTAACATCAAGCGTTCCCCTGATGTTAATCGGGTCTTGATTCGCTTGACGCTGCTG”: the binding signal worked out at 6.39 z-score in experiment [1] and 3.66 z-score in experiment [2].

Regarding “CCGATTAACATCACCGAATTTGGTGATGTTAATCGGGTCTTGATTCGCTTGACGCTGCTG”, the binding signal in experiment [1] is 1.14 z-score; in experiment [2] it was 2.09 z-score.

For “CCGATTAACATCAGGGGAATGACTGATGTTAATCGGGTCTTGATTCGCTTGACGCTGCTG”, the binding signal was found to be 6.22 z-score in experiment [1] and 4.83 z-score in experiment [2].

In the case of “CCGATTAACATCAGGGATCTACCTGATGTTAATCGGGTCTTGATTCGCTTGACGCTGCTG”, the binding signal in experiment [1] amounted to 1.74 z-score; in experiment [2], 2.74 z-score.

In the case of “CCGATTAACATCAGGGAATTATATGATGTTAATCGGGTCTTGATTCGCTTGACGCTGCTG”, the results for the binding signal in experiment [1] and in experiment [2] were 5.77 z-score and 4.39 z-score, respectively.

On to “CCGATTAACATCAGGGAATTACATGATGTTAATCGGGTCTTGATTCGCTTGACGCTGCTG”, for which the values for the binding signal in experiment [1] and in experiment [2] were 4.68 z-score and 3.82 z-score, respectively.

“CCGATTAACATCAGGAGTACCCCTGATGTTAATCGGGTCTTGATTCGCTTGACGCTGCTG”: the binding signal in experiment [1] stood at 2.31 z-score; in experiment [2], 2.81 z-score.

With “CCGATTAACATCAGGGGAACACATGATGTTAATCGGGTCTTGATTCGCTTGACGCTGCTG”, the binding signal came to 5.55 z-score in experiment [1] and 3.37 z-score in experiment [2].

For “CCGATTAACATCAGAAATCTCCCTGATGTTAATCGGGTCTTGATTCGCTTGACGCTGCTG”, the binding signal in experiment [1] was 4.16 z-score; in experiment [2] it was 4.42 z-score.

On to “CCGATTAACATCAGGCTTTCCCATGATGTTAATCGGGTCTTGATTCGCTTGACGCTGCTG”, for which the binding signal in experiment [1] was 1.98 z-score; in experiment [2], 1.36 z-score.

With “CCGATTAACATCATGATGGGAAATGATGTTAATCGGGTCTTGATTCGCTTGACGCTGCTG”, the binding signal came out at 1.98 z-score in experiment [1] and 2.02 z-score in experiment [2].

As to “CCGATTAACATCAGGGACAAAAATGATGTTAATCGGGTCTTGATTCGCTTGACGCTGCTG”, the binding signal came out at 3.37 z-score in experiment [1] and 2.61 z-score in experiment [2].

On to “CCGATTAACATCACTTTCCCAAATGATGTTAATCGGGTCTTGATTCGCTTGACGCTGCTG”, for which the binding signal was 3.07 z-score in experiment [1] and 1.67 z-score in experiment [2].

Consider “CCGATTAACATCACTTTTTCCCATGATGTTAATCGGGTCTTGATTCGCTTGACGCTGCTG”, for which the values for the binding signal in experiment [1] and in experiment [2] were 4.35 z-score and 3.04 z-score, respectively.

“CCGATTAACATCAACACCCCCCCTGATGTTAATCGGGTCTTGATTCGCTTGACGCTGCTG”: the results for the binding signal in experiment [1] and in experiment [2] were 3.82 z-score and 3.88 z-score, respectively.

As to “CCGATTAACATCAGGGACCGCCCTGATGTTAATCGGGTCTTGATTCGCTTGACGCTGCTG”, the values for the binding signal in experiment [1] and in experiment [2] were 1.35 z-score and 3.16 z-score, respectively.

As to “CCGATTAACATCAGAATAACCCCTGATGTTAATCGGGTCTTGATTCGCTTGACGCTGCTG”, the binding signal in experiment [1] is 3.11 z-score; in experiment [2] it was 4.22 z-score.

For “CCGATTAACATCAAGAAATTACCTGATGTTAATCGGGTCTTGATTCGCTTGACGCTGCTG”, the figures for the binding signal in experiment [1] and in experiment [2] were 5.68 z-score and 3.38 z-score, respectively.

As to “CCGATTAACATCAGGGGTTACCCTGATGTTAATCGGGTCTTGATTCGCTTGACGCTGCTG”, the binding signal in experiment [1] is 4.21 z-score; in experiment [2], 3.9 z-score.

As to “CCGATTAACATCAAGGCATTCCCTGATGTTAATCGGGTCTTGATTCGCTTGACGCTGCTG”, the binding signal in experiment [1] was found to be 2.11 z-score; in experiment [2], 1.31 z-score.

“CCGATTAACATCAATGGGTTTTCTGATGTTAATCGGGTCTTGATTCGCTTGACGCTGCTG”: the binding signal stood at 2.25 z-score in experiment [1] and 1.9 z-score in experiment [2].

For “CCGATTAACATCATTTCCCAAAATGATGTTAATCGGGTCTTGATTCGCTTGACGCTGCTG”, the values for the binding signal in experiment [1] and in experiment [2] were 2.41 z-score and 1.56 z-score, respectively.

Turning to “CCGATTAACATCACTCCCTAAAATGATGTTAATCGGGTCTTGATTCGCTTGACGCTGCTG”, the binding signal is 1.75 z-score in experiment [1] and 2.32 z-score in experiment [2].

Turning to “CCGATTAACATCAGGGGAAGGAATGATGTTAATCGGGTCTTGATTCGCTTGACGCTGCTG”, the binding signal in experiment [1] was 6.09 z-score; in experiment [2], 3.5 z-score.

On to “CCGATTAACATCACGGAACTCCCTGATGTTAATCGGGTCTTGATTCGCTTGACGCTGCTG”, for which the results for the binding signal in experiment [1] and in experiment [2] were 3.15 z-score and 3.05 z-score, respectively.

Turning to “CCGATTAACATCAATATTTCCCATGATGTTAATCGGGTCTTGATTCGCTTGACGCTGCTG”, the binding signal in experiment [1] turned out to be 3.55 z-score; in experiment [2], 3.27 z-score.

As to “CCGATTAACATCAAAAGACCCCCTGATGTTAATCGGGTCTTGATTCGCTTGACGCTGCTG”, the binding signal in experiment [1] was determined as 5.47 z-score; in experiment [2] it was 5.26 z-score.

With “CCGATTAACATCAGGGGGATAGATGATGTTAATCGGGTCTTGATTCGCTTGACGCTGCTG”, the binding signal turned out to be 4.13 z-score in experiment [1] and 3.89 z-score in experiment [2].

Turning to “CCGATTAACATCAGGGGGTAGAATGATGTTAATCGGGTCTTGATTCGCTTGACGCTGCTG”, the binding signal in experiment [1] was 4.04 z-score; in experiment [2] it was 3.9 z-score.

Consider “CCGATTAACATCACTAATTTCCCTGATGTTAATCGGGTCTTGATTCGCTTGACGCTGCTG”, for which the binding signal is 6.51 z-score in experiment [1] and 3.94 z-score in experiment [2].

Regarding “CCGATTAACATCAGAGAAACCCCTGATGTTAATCGGGTCTTGATTCGCTTGACGCTGCTG”, the figures for the binding signal in experiment [1] and in experiment [2] were 4.24 z-score and 5.09 z-score, respectively.
